COUP-TFII inh = blocks human COUP-TFII nuclear receptor; P24468; HEK293T NGFI-A luciferase reporter, luminescence; inhibition, % at 8.6 µM; 370,000 tested, 0.7% active;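 active means inhibition above a per-plate cutoff, mean inhibition of test wells between control levels plus 3 SD, cut at about 38% in these data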;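 further: cells cotransfected with COUP-TFII expression vector driving the NGFI-A reporter; 0% = median of COUP-TF2 test wells and 100% = reporter-only cells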
NR5A2 inv ag = suppresses constitutive activity of human LRH-1; O00482; 360,000 tested, 0.13% active; HEK293T StAR-luciferase reporter, LRH-1 transfected, 24 h; inhibition, % at 3.6 µM;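 active means inhibition above the mean inhibition of all tested compounds plus 3 SD, cut at about 73% in these data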;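 further: 0% = DMSO wells and 100% = reporter-only cells lacking LRH-1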
SRC1 inh = inhibitors of human steroid receptor coactivator 1 (SRC1). inhibition, % at 3.6 µM. 360,000 tested, 0.12% active. AID 588354. HEK293 GAL4-SRC1 luciferase reporter, luminescence;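 active means inhibition above the campaign mean plus 3 SD, with each screening campaign given its own cutoff, cut at about 60% in these data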;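 further: 0% = DMSO treated cells and 100% = gossypol at 36 µM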
Target sequence (Q15788 whole entry, looked up, the tested form may be a part): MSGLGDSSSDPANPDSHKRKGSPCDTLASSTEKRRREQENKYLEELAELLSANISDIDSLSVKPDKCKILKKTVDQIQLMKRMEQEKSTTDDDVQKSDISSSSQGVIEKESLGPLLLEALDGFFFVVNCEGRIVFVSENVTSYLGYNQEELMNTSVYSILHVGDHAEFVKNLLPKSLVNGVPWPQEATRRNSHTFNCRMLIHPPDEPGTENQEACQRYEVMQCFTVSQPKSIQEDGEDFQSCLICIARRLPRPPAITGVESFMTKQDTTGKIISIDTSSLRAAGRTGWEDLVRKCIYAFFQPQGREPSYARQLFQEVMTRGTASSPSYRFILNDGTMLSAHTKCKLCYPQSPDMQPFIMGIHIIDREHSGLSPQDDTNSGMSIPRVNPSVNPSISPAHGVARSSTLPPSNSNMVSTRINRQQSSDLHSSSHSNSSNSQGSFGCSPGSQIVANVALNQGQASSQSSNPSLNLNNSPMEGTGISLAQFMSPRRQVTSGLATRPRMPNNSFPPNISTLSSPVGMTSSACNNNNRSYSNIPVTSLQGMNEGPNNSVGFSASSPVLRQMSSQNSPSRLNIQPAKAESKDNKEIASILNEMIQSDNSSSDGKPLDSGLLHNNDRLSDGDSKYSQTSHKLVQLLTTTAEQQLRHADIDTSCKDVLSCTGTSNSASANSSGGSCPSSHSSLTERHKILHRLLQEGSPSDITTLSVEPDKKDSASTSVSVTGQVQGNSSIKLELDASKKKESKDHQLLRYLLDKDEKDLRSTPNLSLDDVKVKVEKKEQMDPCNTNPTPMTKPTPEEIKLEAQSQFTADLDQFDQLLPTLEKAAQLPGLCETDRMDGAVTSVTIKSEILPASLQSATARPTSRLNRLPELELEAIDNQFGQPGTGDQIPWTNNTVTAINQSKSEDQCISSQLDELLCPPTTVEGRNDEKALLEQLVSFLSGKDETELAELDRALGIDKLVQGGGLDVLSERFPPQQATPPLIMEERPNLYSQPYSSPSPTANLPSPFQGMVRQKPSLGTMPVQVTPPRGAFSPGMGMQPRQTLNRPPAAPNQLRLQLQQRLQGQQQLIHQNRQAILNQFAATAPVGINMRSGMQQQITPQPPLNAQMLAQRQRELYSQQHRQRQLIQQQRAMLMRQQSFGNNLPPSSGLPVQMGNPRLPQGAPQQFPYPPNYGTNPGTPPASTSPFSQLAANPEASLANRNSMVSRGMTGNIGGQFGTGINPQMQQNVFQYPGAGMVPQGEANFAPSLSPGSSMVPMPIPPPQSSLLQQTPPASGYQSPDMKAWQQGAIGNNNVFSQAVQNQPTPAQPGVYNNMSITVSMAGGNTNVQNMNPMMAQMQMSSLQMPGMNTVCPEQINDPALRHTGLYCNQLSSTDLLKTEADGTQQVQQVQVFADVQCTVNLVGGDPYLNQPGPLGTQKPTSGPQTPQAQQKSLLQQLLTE
NCOA3 inh = human NCOA3 inhibition; Q9Y6Q9; HEK293 GAL4-SRC3 luciferase reporter, luminescence; inhibition, % at 3.6 µM; 360,000 tested, 0.17% active; AID 588352;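 active means inhibition above a per-campaign cutoff, the mean of all compounds plus 3 SD, cut at about 60% in these data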;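 further: 0% = DMSO-treated cells and 100% = gossypol-treated cells at 36 µM; higher means less SRC3-driven luciferase light from the GAL4 reporter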
Efflux pump inh = antifungal efflux pump inhibition, Nile Red retention. S. cerevisiae Candida pump triplex. AID 485275. 330,000 tested, 0.44% active. inhibition, % at 10 µM;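 active means plate passing quality check with inhibition over a set limit, or well fluorescence over plate mean plus 4 SD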;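 further: Nile Red retained in pooled yeast measured as flow cytometry median fluorescence; 0% = buffer negative control and 100% = Enniatin B positive control; higher means more Nile Red kept so more efflux inhibition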
SRC2 inh = inhibits human steroid receptor coactivator 2. Q15596. HEK293 GAL4-SRC2 luciferase reporter, luminescence. inhibition, % at 9 µM. 370,000 tested, 0.17% active. AID 651957;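 active means inhibition above the mean inhibition of all tested compounds plus 3 SD, set per campaign, cut at about 52% in these data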;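 further: 0% = DMSO treated cells and 100% = cells given Gossypol at 36 µM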
Gal4-VP16 ctr = inhibits VP16 reporter, flagging COUP-TFII antagonist hits | shares compounds with COUP-TFII inh | HEK293 Gal4-VP16 luciferase reporter, luminescence | inhibition, % at 8.5 µM | 2,500 tested, 25% active | AID 687007; in the data active means inhibition above about 13%
NR2F2 inh conf = confirmation of human COUP-TFII (NR2F2) inhibitors | shares compounds with COUP-TFII inh | HEK293 NGFI-A luciferase reporter, luminescence | inhibition, % at 8.5 µM | 2,500 tested, 45% active;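 active means mean inhibition over three repeats above a set limit taken from the earlier primary screen, cut at about 38% in these data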;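 further: 100% = cells given the luciferase reporter alone without the COUP-TF2 vector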
* hit, by the source's call. Compounds with a hit are over-represented: about 1.2% of the library has one in this group of screens.

What do the screens show for `CN1CCN(C(=O)c2ccc3c(c2)NC(=O)C(N2CCOCC2)S3)CC1` (centres undefined)?
COUP-TFII inh: -11.9; NR5A2 inv ag: 12.4; SRC1 inh: -11.4; NCOA3 inh: 10.2; Efflux pump inh: 0.0; SRC2 inh: -28.3

How did CCC(C)(C)C(=O)O do in these assays?
COUP-TFII inh: 16.8; NR5A2 inv ag: 27.7; SRC1 inh: -38.2; NCOA3 inh: 4.1; Efflux pump inh: -0.2; SRC2 inh: 2.5

How did COc1ccc(-c2sc3ccc(N4CCOCC4)cc3c2C#CCO)cc1 do in these assays?
COUP-TFII inh: 74.0*; NR5A2 inv ag: 33.8; SRC1 inh: 6.9; NCOA3 inh: 11.9; Efflux pump inh: -0.2; SRC2 inh: 20.7; Gal4-VP16 ctr: -10.6; NR2F2 inh conf: 52.9*

Results for c1ccc2nc(N3CCCC3)c(N3CCCCC3)nc2c1 ?
COUP-TFII inh: -3.2; NR5A2 inv ag: -15.9; SRC1 inh: -10.2; NCOA3 inh: 14.2; SRC2 inh: 0.4

What do the screens show for `O=C(COC(=O)CCc1c[nH]c2ccccc12)Nc1ccccc1`?
COUP-TFII inh: 63.1*; NR5A2 inv ag: -2.9; SRC1 inh: -6.3; NCOA3 inh: 7.2; SRC2 inh: -8.4; Gal4-VP16 ctr: 2.0; NR2F2 inh conf: 4.3

How did COc1c(C(O)CC(C)C)ccc2c1C(=O)OCc1cc(C)cc(O)c1O2 (centres undefined) do in these assays?
COUP-TFII inh: 38.4*; NR5A2 inv ag: 12.4; SRC1 inh: 16.6; NCOA3 inh: 15.1; Efflux pump inh: 0.0; SRC2 inh: 8.5; Gal4-VP16 ctr: 2.5; NR2F2 inh conf: 19.2

How did Cc1cc(Oc2ccc(N)cn2)cc(C)c1Cl do in these assays?
COUP-TFII inh: 38.3*; NR5A2 inv ag: 8.7; SRC1 inh: 3.8; NCOA3 inh: -11.8; Efflux pump inh: 0.1; SRC2 inh: 14.8; Gal4-VP16 ctr: 8.3; NR2F2 inh conf: 12.0

Results for Clc1ccc2nc(CSc3nnc4ccccn34)cn2c1 ?
COUP-TFII inh: -43.7; NR5A2 inv ag: -157.2; SRC1 inh: -107.0; NCOA3 inh: -70.0; Efflux pump inh: -0.2; SRC2 inh: -21.8

What do the screens show for `COc1ccc(CCNc2ccc(N3C(=O)CC(C)C3=O)cc2[N+](=O)[O-])cc1` (centres undefined)?
COUP-TFII inh: 3.7; NR5A2 inv ag: 12.3; SRC1 inh: 5.7; NCOA3 inh: 7.1; Efflux pump inh: -0.3; SRC2 inh: 13.3

How did Cc1ccc(-c2cc3cccc[n+]3cc2-c2ccc(C)cc2)cc1 do in these assays?
COUP-TFII inh: 65.9*; NR5A2 inv ag: 84.4*; SRC1 inh: 50.7; NCOA3 inh: 55.4; Efflux pump inh: 0.1; SRC2 inh: 1.4; Gal4-VP16 ctr: 7.8; NR2F2 inh conf: 53.9*

How did Cc1sc2cc3c(c(C(=O)c4ccccc4)[n+]2c1C)-c1cccc2cccc-3c12 do in these assays?
COUP-TFII inh: 60.1*; Efflux pump inh: 0.1; SRC2 inh: -18.7; Gal4-VP16 ctr: 22.1*; NR2F2 inh conf: 55.0*

Results for CCCn1c(O)c(/C=C2\C=NN=C2c2ccccc2)sc1=S ?
COUP-TFII inh: -7.9; NR5A2 inv ag: -13.0; SRC1 inh: 0.6; NCOA3 inh: 17.2; Efflux pump inh: 0.0; SRC2 inh: -10.3

How did CCC(C)(C)n1nnnc1C(c1ccc(C)cc1)N1CCCC1 (centres undefined) do in these assays?
COUP-TFII inh: 4.7; NR5A2 inv ag: -11.5; SRC1 inh: 4.8; NCOA3 inh: 15.4; Efflux pump inh: -0.1; SRC2 inh: 15.6

What do the screens show for `CCN(CC)c1ccc2nc3ccc(N)cc3[n+](-c3ccccc3)c2c1`?
COUP-TFII inh: 77.0*; NR5A2 inv ag: 86.6*; SRC1 inh: 51.5; NCOA3 inh: 66.7*; SRC2 inh: 24.9; Gal4-VP16 ctr: 21.0*; NR2F2 inh conf: 73.0*

Results for O=C(NCc1ccccc1)c1cc(C2CCCN(C(=O)C3CCCCC3)C2)on1 (centres undefined) ?
COUP-TFII inh: 101.4*; NR5A2 inv ag: -3.4; SRC1 inh: -21.2; NCOA3 inh: -6.2; SRC2 inh: 4.0; Gal4-VP16 ctr: -15.7; NR2F2 inh conf: -16.2

What do the screens show for `CC1=C(C(=O)NC2CCCc3c2cnn3-c2ccc(F)cc2F)OCCO1` (centres undefined)?
COUP-TFII inh: 47.1*; NR5A2 inv ag: 35.0; SRC1 inh: -2.1; NCOA3 inh: 28.0; Efflux pump inh: -0.1; SRC2 inh: 21.4; Gal4-VP16 ctr: -3.0; NR2F2 inh conf: 25.8

How did CCOC1OC(=O)C(Cl)=C1Nc1cc(C)ccc1C (centres undefined) do in these assays?
COUP-TFII inh: -14.0; NR5A2 inv ag: 17.6; SRC1 inh: 15.0; NCOA3 inh: 8.3; Efflux pump inh: 0.0; SRC2 inh: 21.2

Results for O=C(NCc1ccco1)/C(=C\c1ccccc1)NC(=O)c1ccccc1 ?
COUP-TFII inh: -9.7; NR5A2 inv ag: 4.6; SRC1 inh: 6.8; NCOA3 inh: 11.1; Efflux pump inh: -0.7; SRC2 inh: -1.3

Results for Nc1ccc(Oc2c(Cl)cccc2Cl)nc1 ?
COUP-TFII inh: -5.3; NR5A2 inv ag: -9.7; SRC1 inh: 6.9; NCOA3 inh: 5.2; Efflux pump inh: 0.0; SRC2 inh: 0.8

How did CC(C)(C)c1ccc(Oc2ccc(NC(=O)c3ccccc3C(=O)O)cn2)cc1 do in these assays?
COUP-TFII inh: 80.2*; NR5A2 inv ag: 34.5; SRC1 inh: 34.2; NCOA3 inh: 47.1; Efflux pump inh: -0.1; SRC2 inh: 84.6*; Gal4-VP16 ctr: 47.1*; NR2F2 inh conf: 18.7

How did Cc1nc(NCCc2ccc(S(N)(=O)=O)cc2)c2c(C)c(C)sc2n1 do in these assays?
COUP-TFII inh: 48.0*; NR5A2 inv ag: 38.1; SRC1 inh: 7.3; NCOA3 inh: 26.9; Efflux pump inh: -0.1; SRC2 inh: -0.1; Gal4-VP16 ctr: 0.0; NR2F2 inh conf: 17.4

What do the screens show for `N=c1c2c(n(Cc3ccc(Br)cc3)c3c1CCC3)CCCC2`?
COUP-TFII inh: 68.3*; NR5A2 inv ag: 92.7*; SRC1 inh: 42.4; NCOA3 inh: 74.8*; Efflux pump inh: 0.0; SRC2 inh: -19.3; Gal4-VP16 ctr: 24.3*; NR2F2 inh conf: 60.6*

How did Cc1nc(-c2ccc(C(=O)Nc3cccc(F)c3)cc2)cs1 do in these assays?
COUP-TFII inh: 55.8*; NR5A2 inv ag: -27.7; SRC1 inh: -7.7; NCOA3 inh: -20.0; Efflux pump inh: 0.1; SRC2 inh: 23.9; Gal4-VP16 ctr: -104.2; NR2F2 inh conf: -0.1
